# Screen size: about 410,000 compounds; about 7,200 (1.8%) were called active. Another 7% or so got no clear call; they are omitted. This is one part of a sample in which actives are shown more often than they occur. Unmarked numbers belong to inactive results. Calls follow the shape of the dose curve; as a rule, active = well fitted activation curve with a large enough effect; inconclusive = small, poorly fitted or top-dose-only effect, or another doubt; inactive = no such curve, though single readings can be large or run the other way.
# Assay: qHTS of TDP-43 Inhibitors; also: nearly all actives have a fitted effect of over 50% in size; as to growth rescue (activation): % of control where 0% means no effect
# Conditions: TDP-43 expressing yeast growth rescue, BacTiter-Glo, 24 h; series mostly up to 46.1 µM; growth rescue (activation): at the top concentration
# Description: The goal of this project is to identify new chemical probes capable of reversing the toxicity associated with TDP-43 which is associated with frontotemporal lobar degeneration and amyotrophic lateral sclerosis. These compounds will provide a complementary approach to deciphering the tangled mechanisms of toxicity and protection that we have uncovered through genome-wide genetic screens and are beginning to uncover in a large-scale proteomics analysis with mass spectroscopy.
# To this end, a miniaturized assay was developed to be screened against the Molecular Libraries Small Molecule Repository (MLSMR) to discover TDP-43 inhibitors. Please note that in the set-up this yeast-based assay compounds that inhibit as TDP-43, have a read-out as activators.
# NIH Chemical Genomics Center [NCGC]
# NIH Molecular Libraries Probe Centers Network [MLPCN]
# Assay Submitter (PI): Susan Lindquist, Whitehead Institute/MIT
# Dispense 2.5 microL yeast galactose medium per 1536-well plate, pin compound, dispense 2.5 microL TDP-43 expressing yeast in galactose medium at OD600=0.02 (pregrown in raffinose medium to mid-log phase) per well, incubate for 24 hr at 30 deg C, and cell growth will be measured using 5 microL of Bactiter/Glo reagent to entire plate and read using Luminescence Protocol in ViewLux.
# Potency is read from the fitted curve at half-maximal effect.
Compound,growth rescue (activation),Potency
CCc1ccc(NC(=O)c2sc3nc4c(cc3c2N)CN(CC)CC4)cc1,26.6%,
O=C(C(=O)N1CCC(c2ccccc2)CC1)c1ccccc1,,12.6 µM (active)
COC(=O)c1ccc2nc(-c3ccc(C)cc3)c(Cc3ccc(OC)cc3C)n2c1,22.3%,
O=C(/C=C/c1cn(CC(O)CN2CCc3ccccc32)c2ccccc12)c1ccc(Br)cc1 (stereo not given),-30.3%,
CSc1nnc(NC(=O)c2nc(S(=O)(=O)Cc3ccc(C)cc3)ncc2Cl)s1,,11.2 µM (active)
CC(=O)Nc1ccc(-c2ccnc3c2CC(C(=O)NC(C)C)O3)cc1 (stereo not given),22.5%,
O=S(=O)(c1ccc(Br)cc1)c1nnn2c1nc(NC1CCCCCC1)c1sccc12,-1.95%,
COc1ccccc1Nc1cc(C(=O)NCCCN(C)C2CCCCC2)c2ccccc2n1,-13.9%,
COC(=O)c1ccccc1NC(=O)c1ccc(COc2ccccc2Cl)o1,8.94%,
CCOc1ccccc1Oc1cn[nH]c1-c1ccc(OC)cc1O,,22.4 µM (active)
Cc1nn(C)c2c1c(C(F)(F)F)cc(=O)n2C(C)C(=O)NCc1ccc(Cl)cc1 (stereo not given),2.64%,
CC(C)NC(=O)c1nn(-c2ccccc2F)nc1CO,2.75%,
COc1ccccc1CN(C)C(=O)c1cc2ccccc2o1,20.2%,
O=S(=O)(NC1CC2CCC1C2)c1ccc(Cl)cc1 (stereo not given),,7.08 µM (active)
COc1nc(N=C(N)N)nc2c(C)cccc12,15%,
COc1cccc(NC(=O)CN(C)C(=O)c2cc(Cl)nc3ccccc23)c1,14.2%,
CCOc1ccc(C(=O)NC2CCN(CC(=O)NCc3cccs3)CC2)cc1,-6.15%,
COc1ccc(N2CCN(S(=O)(=O)CCNC(=O)C34CC5CC(CC(C5)C3)C4)CC2)cc1,,20 µM (active)
OCc1cnc(SCc2ccc(F)cc2)n1Cc1ccc(F)cc1,-17.8%,
Cn1c(SCC(=O)NC2CCCCC2)nnc1-c1cc2ccccc2o1,-2.43%,
CCCNC(=O)C1(C)CCN1C(=O)C1(c2ccccc2)CC1 (stereo not given),17.1%,
COc1ccc(CNC(=O)C2=Cc3cccc(OC)c3OC2)cc1OC,0% [at 9.22 µM],
CCCN(CCC)S(=O)(=O)c1ccc(C(=O)Nc2sc3c(c2C(=O)OC)CCN(CC)C3)cc1,-1.8%,
COc1cc(/C(=C/c2ccccc2)c2ccccc2)c2c(c1)oc1ccccc12,-12.2%,
CCc1nnc(SCc2c(F)cccc2Cl)c2cc3sccc3n12,-0.933%,

Compound,growth rescue (activation),Potency
CCOC(=O)c1ccc(NC(=O)CSc2nc3c([nH]c4ccccc43)c(=O)n2C)cc1,14.3%,
COc1ccc(-c2csc(C(O)c3cccc(Cl)c3)n2)cn1 (stereo not given),,25.1 µM (active)
COc1ccc(C2=NC(c3ccncc3)=Nc3ccc(Br)cc3N2)cc1,-1.4%,
CC(C)c1cccc(C(C)C)c1Nc1cn[nH]c1,,3.98 µM (active)
CC(O)c1nc2ccccc2n1Cc1ccc([N+](=O)[O-])cc1 (stereo not given),5.24%,
Clc1ccc(Nc2nc(-c3cccs3)cs2)nc1,,8.91 µM (active)
Cc1oc(-c2ccccc2)nc1Cn1c(SCc2cccc(C(F)(F)F)c2)nc2cccnc21,,20 µM (active)
Cc1ccc2nc(SCC(=O)Nc3cccc4ccccc34)nc(=O)n2c1,2.84%,
O=C(NC1(C(F)(F)F)NC(=O)N(Cc2cccnc2)C1=O)c1ccccc1Cl (stereo not given),5.43%,
COc1ccc(C2=NN(C(=O)CSc3nc(=O)n4ccc(C)cc4n3)C(c3ccc(C)cc3)C2)cc1 (stereo not given),9.83%,
O=C(CN1CCSc2ccccc21)N1CCN(c2ccccc2)CC1,29.6%,
Cc1nc2ccc(S(=O)(=O)NC(C(=O)NCc3ccccc3Cl)C(C)C)cc2s1 (stereo not given),23.9%,
CCSc1nnc2c(n1)OC(c1ccc(OCC(=O)O)cc1)Nc1ccccc1-2 (stereo not given),-36.7% [at 9.22 µM],
COc1cc(NC(=O)Cn2nc(-c3ccc(C)c(C)c3)ccc2=O)cc(OC)c1,14.8%,
CCNC(=O)c1cnn(-c2ccccc2)c1-c1ccccc1,11.8%,
COc1ccc(CCNS(=O)(=O)c2cccc([N+](=O)[O-])c2)cc1,-3.92% [at 1.82 µM],
Cc1cccc(OCCCC(=O)Nc2sc3c(c2C(N)=O)CCC(C)C3)c1 (stereo not given),10.1%,
COc1ccc([C@H]2CC(=O)C=C(/C=C/c3ccccc3)C2)cc1,22.2%,
N/C(=N\OC(=O)CCc1ccccc1)c1cccnc1,8.83%,
Cc1ccc(-c2ccc(/C=C(\C#N)C(N)=S)o2)c([N+](=O)[O-])c1,,22.4 µM (active)
O=C(c1ccco1)n1nc(-c2ccc(Cl)cc2)nc1NCc1ccccc1,5%,
COc1cc(NC(=O)c2nn(-c3ccc(C)cc3)c(=O)c3c2c2ccccc2n3C)cc(OC)c1OC,20.5%,
COc1ccccc1CC(=O)Nc1ccc([N+](=O)[O-])cc1OC,,11.2 µM (active)
Nc1c(C(=O)O)cnn1-c1ccccc1,-41.8%,
CCC(C)NC(=O)CN(C1CCCCC1)S(C)(=O)=O (stereo not given),-30.4%,

# From PubChem BioAssay AID652104 (National Center for Advancing Translational Sciences (NCATS), 2013)
